40 compounds from PubChem BioAssay (NCI) can be followed below.

About 83,000 compounds went through this panel and 20% of them were active in at least one assay; those are over-represented in the sample as a whole.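 Testing used 96-well plates and a 48-hour single-concentration exposure. Example: -40 means 40% of the starting cells died.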 Activity calls are given as the source filed them.

The subject of the experiment is CCRF-CEM leukemia. Nature of the experiment: NCI-60 one-dose screen, 48 h (100 = growth as untreated, 0 = no growth, -100 = all killed). The note with it: 10 µM unless noted. The procedure:
Growth inhibition of the CCRF-CEM human tumor cell line is measured as a screen for anti-cancer activity. Cells are grown in 96 well plates and exposed to the test compound for 48 hours. Compounds are tested at a single concentration, which is 10^-5 M for most compounds. The reported endpoint is percent growth (GI% or GIPRCNT), where numbers from 0 - 100% represent growth inhibition, and numbers from -100% - 0 represent cell death. For example, a value of 40 represents 60% growth inhibition. A value of 0 means no net growth occurred over the course of the experiment. A value of -40 indicates 40% of cells at the beginning of the experiment died by the end of the experiment. A value of -100 means all cells are dead at the end of the experiment.
NCI-60 Human Tumor Cell Lines Screen was performed using the standard one-dose NCI protocol, which is described in more detail at https://dtp.cancer.gov/discovery_development/nci-60/default.htm.
Compounds with GIPRCNT values below 10 were considered active. Activity score was based on GIPRCNT using the following formula: […]
Score is 0 for GIPRCNT values of 100 or above, 50 for GIPRCNT values of 0, and 100 for GIPRCNT values of -100.
Regarding `COc1cc(-c2ccc(/C=N/NC(=O)c3[nH]c4ccc(Br)cc4c3-c3ccccc3)s2)cc(OC)c1OC`, the growth is 73.2% (inactive).
Consider `CCCCCCCCc1ccc(C(=O)Nc2ccc(C)cc2C(=O)O)cc1C`, for which the growth was 79.8% (inactive).
Consider `Clc1cccc(-c2ccc(OCCCN3CCN(c4ccncc4)CC3)cc2)c1`, for which the growth is -28.7% (active).
In the case of `Cc1ccc2c(N)c(C(=O)Nc3ccc(OC(F)(F)F)cc3)sc2n1` it was 64.8% (inactive); in that of `Cc1ccc(S(=O)(=O)c2nc(S(=O)(=O)c3ccc(C)cc3)c(Cl)s2)cc1`, 5.23% (active); in that of `Cc1ccc([C@H]2C(C(=O)c3ccc(Cl)cc3)C3(N[C@@H]2c2ccccc2)C(=O)Nc2ccc(Br)cc23)cc1` (stereo not given in full), 68.7% (inactive).
As for `Cc1cc(C)cc(C(=O)Nc2cccc(-c3cn(-c4ccc(S(N)(=O)=O)cc4)nn3)c2)c1`, the figure is 30.4% (inactive); as for `CN(C)c1ccnc(CNCCSC2(c3ccc(C(F)(F)F)cc3)c3ccccc3CCc3ccccc32)c1`, -43.6% (active); as for `NC(=S)Nc1cccc(NC(N)=S)c1`, 96.4% (inactive).
In the case of `CN(C)CCOc1ccc(C(=O)C2[C@H](c3ccc(Cl)cc3)[C@@H](c3ccccc3)NC23C(=O)Nc2ccc(Br)cc23)cc1` (stereo not given in full) it was 43.9% (inactive).
As to `CNC(=O)c1cccc(NC(=O)c2ccc3c(c2)nnn3/C(C#N)=C/c2ccccn2)c1`, the growth is -24.5% (active).
For the compound `CN1CCN(c2ccc3c(c2)nc(NNC(=O)c2cnccn2)c2cccn23)CC1`, the growth was 13.8% (inactive).
As for `COc1ccc(C(SCCNCc2cc(N(C)C)ccn2)(c2ccccc2)c2ccccc2)cc1`, the growth was 4.47% (active).
On to `COc1cc2oc(-c3cccc(NC(=O)[C@H](Cc4ccccc4)NC(=O)OC(C)(C)C)c3)cc(=O)c2c(OC)c1OC`, for which the growth is 32% (inactive).
As for `CC1=C(C(=O)c2ccccc2)C(c2cccc3ccccc23)n2c(nc3ccccc32)N1` (stereo not given), the growth is 55.9% (inactive).
Take `COc1cc(-c2ccc(/C=N/NC(=O)c3[nH]c4ccc(Br)cc4c3-c3ccccc3)o2)cc(OC)c1OC`: the growth is 69.5% (inactive).
In the case of `CC1CCCCN1CCCNC(=O)N/C(N)=N/c1nc2ccccc2s1` (stereo not given) it was 26.8% (inactive); in that of `C#C[C@]1(O)CC[C@H]2[C@@H]3CC=C4c5sc(-c6ccc(O)c(O)c6)nc5CC[C@]4(C)[C@H]3CC[C@@]21C`, -27.9% (active).
In the case of `O=C(/C=C/Nc1ccc(Cl)cc1)c1ccc2c(c1)Nc1ccccc1S2` it was 81.1% (inactive); in that of `Cc1sc2c(c1C)C(c1ccc(Cl)cc1)=N[C@@H](CC(=O)NCCCCCNC(=O)COc1ccc(C3CCC(=O)NC3=O)cc1)c1nnc(C)n1-2` (stereo not given in full), 49.2% (inactive).
As for `CSc1ccc(C(=O)Nc2ccc3nnn(/C(C#N)=C/c4ccccn4)c3c2)cc1`, the figure is 12.6% (inactive); as for `COc1ccc(-c2nnc3ccc(N/N=C/c4ccc(C)cc4)nn23)cc1`, 91.8% (inactive); as for `CC1(C)CC[C@]2(C(=O)O)CC[C@]3(C)C(=CCC4[C@@]5(C)C[C@@H](O)[C@@H]6OC(c7ccccc7Br)OC[C@@]6(C)C5CC[C@]43C)C2C1` (stereo not given in full), 13.1% (inactive).
As to `CSc1ccc(NC(=O)c2ccc3nnn(/C(C#N)=C/c4ccccn4)c3c2)cc1`, the growth is 6.95% (active).
As for `COc1ccc(-c2c(Nn3cnnn3)no[n+]2[O-])cc1`, the figure is 40.6% (inactive).
As for `CC12CC[C@@H]3[C@]4(C)COC(c5cn[nH]c5-c5ccc(Cl)cc5)O[C@@H]4CC[C@@]3(C)[C@@H]1CC(C1=CCOC1=O)O2` (stereo not given in full), the figure is 32.8% (inactive); as for `CCN(CC)c1ccc(/C=N/Nc2nc(-c3ccc(C)cc3)cs2)c(O)c1`, 88.2% (inactive).
As for `COc1ccc2oc(=O)c(C3(C)NC(=O)c4c(/C=C/C(=O)OC(C)(C)C)cccc4N3)cc2c1` (stereo not given), the growth was 32.1% (inactive).
In the case of `NS(=O)(=O)c1ccc(NNC(=O)CCC(=O)c2ccccc2)cc1` it was 75.1% (inactive); in that of `O=C(/C=C/c1ccc(-c2ccccc2)cc1)c1nc2ccccc2n1Cc1ccc(F)cc1`, 11.9% (inactive); in that of `Cn1cc(-c2cc3nc(-c4cn(C)c5ncccc45)cc(N)n3n2)c2cc(Cl)ccc21`, -14.4% (active).
As for `CC1=C(C(=O)c2ccccc2)C(c2ccc(-n3cncn3)cc2)n2c(nc3ccccc32)N1` (stereo not given), the figure is 70.9% (inactive); as for `CC1(C)CC[C@]2(C(=O)O)CC[C@]3(C)C(=CCC4[C@@]5(C)C[C@@H](O)[C@@H]6OC(c7cccc(Br)c7)OC[C@@]6(C)C5CC[C@]43C)C2C1` (stereo not given in full), 27.5% (inactive); as for `Cn1cc(-c2nnc(N)nc2-c2c[nH]c3ccccc23)c2cccnc21`, 34.6% (inactive).
In the case of `N#Cc1ccc(C(=O)Nn2c(N)cc3ccccc3c2=O)cc1` it was 94.7% (inactive); in that of `N#Cc1c(-c2ccccc2Cl)cc(-c2c[nH]c3ccccc23)[nH]c1=O`, 32.2% (inactive); in that of `O=C(Cn1nc(-c2ccccc2)ccc1=O)N/N=C/c1ccc(N2CCOCC2)cc1`, 92.5% (inactive).
On to `CC(C)Sc1nc(NCCc2c[nH]c3ccccc23)c(C#N)c(-c2ccc(F)cc2)n1`, for which the growth is 11.7% (inactive).
As for `C=C1CCC2C3(C)COC(c4ccco4)OC3CCC2(C)C1CC(Sc1ccccc1)C1=CCOC1=O` (stereo not given), the figure is 0.425% (active); as for `N#Cc1c(-c2cccc(O)c2O)cc(-c2ccc3ccccc3c2)[nH]c1=O`, 13.4% (inactive).
